Screen size: about 39,000 compounds; about 3,300 (8.5%) were called active. This is one part of a sample in which actives are shown more often than they occur.
What follows are molecules tested on HepG2 (assay: cytotoxicity call (relative viability < 0.9)). Settings: 10 µM.
In the case of `C[C@@H]1CCCCO[C@H](CN(C)S(=O)(=O)c2cccs2)[C@@H](C)CN([C@@H](C)CO)C(=O)c2cc(NC(=O)c3ccccc3)ccc2O1`, the cytotoxicity call was “inactive”. `C[C@@H]1CCCCO[C@@H](CN(C)CC2CCCCC2)[C@H](C)CN([C@H](C)CO)C(=O)c2cc(NC(=O)Nc3ccc(F)cc3)ccc2O1` was tested, and the cytotoxicity call was “active”. With `C[C@@H]1CN([C@@H](C)CO)C(=O)c2cc(NC(=O)Nc3ccc(C(F)(F)F)cc3)ccc2O[C@@H]1CN(C)C(=O)Nc1cccc2ccccc12` the cytotoxicity call was “inactive”. `O=c1cc(-c2ccccc2)ss1` was tested, and the cytotoxicity call was “inactive”. `CCc1nc2ccccc2nc1CC` was tested, and the cytotoxicity call was “inactive”. In the case of `Cc1ccc(S(=O)(=O)Nc2ccc3c(c2)C(=O)N([C@H](C)CO)C[C@@H](C)[C@@H](CN(C)Cc2ccc(Cl)c(Cl)c2)OCCCC[C@H](C)O3)cc1`, the cytotoxicity call was “inactive”. For `C[C@@H]1CN([C@@H](C)CO)C(=O)c2cccc(NC(=O)C3CCCCC3)c2O[C@@H]1CN(C)Cc1ccc(C(=O)Nc2ccccc2N)cc1`, the cytotoxicity call was “active”. For `COc1ccccc1C#Cc1ccc2c(c1)O[C@@H](CN(C)Cc1cncnc1)[C@H](C)CN([C@H](C)CO)S2(=O)=O`, the cytotoxicity call was “inactive”. In the case of `Cc1ccc(S(=O)(=O)N(C)C[C@@H]2Oc3ccc(NS(=O)(=O)c4c(C)noc4C)cc3C(=O)N([C@@H](C)CO)C[C@H]2C)cc1`, the cytotoxicity call was “inactive”. In the case of `O=c1nc(NCc2cccnc2)cn[nH]1`, the cytotoxicity call was “inactive”. `C[C@@H]1CCCCO[C@H](CN(C)Cc2ccccc2)[C@@H](C)CN([C@@H](C)CO)C(=O)c2cc(NS(=O)(=O)c3cccs3)ccc2O1` was tested, and the cytotoxicity call was “inactive”. In the case of `C[C@@H]1CN([C@@H](C)CO)C(=O)c2cc(NC(=O)Nc3ccc(C(F)(F)F)cc3)ccc2O[C@@H](C)CCCCO[C@H]1CN(C)Cc1ccc(C(F)(F)F)cc1`, the cytotoxicity call was “active”. In the case of `C[C@@H]1CCCCO[C@H](CN(C)CC2CCCCC2)[C@H](C)CN([C@H](C)CO)C(=O)c2cc(NC(=O)C3CCCCC3)ccc2O1`, the cytotoxicity call was “inactive”. With `O=C1C(O)=C(O)C(=O)C(O)=C1O` the cytotoxicity call was “active”. With `CN(C)CCCNC(=O)C[C@@H]1C=C[C@H](NS(=O)(=O)c2ccccc2)[C@H](CO)O1` the cytotoxicity call was “inactive”. With `COCCOC(=O)N1C(=O)[C@@]2(c3cc(C#CC4=CCCCC4)ccc31)[C@H](C(=O)N1CCCCCCC1)[C@H]1C(=O)O[C@H](c3ccccc3)[C@H](c3ccccc3)N1[C@@H]2c1ccc(OCCO)cc1` the cytotoxicity call was “inactive”. In the case of `C[C@H]1CN([C@@H](C)CO)S(=O)(=O)c2ccc(-c3cncnc3)cc2O[C@H]1CN(C)C(=O)Cc1ccccc1`, the cytotoxicity call was “inactive”. For `CN1CCN(C(=O)C[C@@H]2CC[C@H]3[C@@H](COC[C@@H](O)CN3Cc3ccc(Oc4ccccc4)cc3)O2)CC1`, the cytotoxicity call was “inactive”. With `CN(C)CCN(Cc1ccc(Cl)cc1)c1ccccn1.Cl` the cytotoxicity call was “inactive”. In the case of `C[C@@H]1CCCCO[C@@H](CN(C)C(=O)C2CCCCC2)[C@H](C)CN([C@@H](C)CO)C(=O)c2cc(NS(=O)(=O)c3ccc(F)cc3)ccc2O1`, the cytotoxicity call was “inactive”. With `O=C1O[C@H](c2ccccc2)[C@H](c2ccccc2)N2[C@H]1[C@@H](C(=O)O)[C@]1(C(=O)Nc3ccc(Cl)cc31)[C@H]2c1ccc(F)cc1` the cytotoxicity call was “inactive”. For `C[C@H]1CCCCO[C@H](CN(C)S(=O)(=O)c2ccc(F)cc2)[C@@H](C)CN([C@@H](C)CO)C(=O)c2cc(NC(=O)Nc3ccc(C(F)(F)F)cc3)ccc2O1`, the cytotoxicity call was “inactive”. With `Cc1ccc(S(=O)(=O)N(C)C[C@H]2OCCCC[C@H](C)Oc3ccc(NC(=O)Nc4ccc(C(F)(F)F)cc4)cc3C(=O)N([C@@H](C)CO)C[C@@H]2C)cc1` the cytotoxicity call was “inactive”. `C[C@@H]1CCCCO[C@H](CN(C)Cc2ccc3c(c2)OCO3)[C@H](C)CN([C@H](C)CO)C(=O)c2cc(NC(=O)Nc3ccc(C(F)(F)F)cc3)ccc2O1` was tested, and the cytotoxicity call was “active”. For `COc1ccc(C#Cc2ccc3c(c2)O[C@@H](CN(C)C(=O)c2ccccn2)[C@@H](C)CN([C@@H](C)CO)S3(=O)=O)cc1`, the cytotoxicity call was “inactive”. `Cc1noc(C)c1NC(=O)Nc1ccc2c(c1)CC(=O)N([C@@H](C)CO)C[C@H](C)[C@@H](CN(C)C(=O)NC(C)C)O2` was tested, and the cytotoxicity call was “inactive”. With `Cc1ccc(S(=O)(=O)Nc2ccc3c(c2)C(=O)N([C@@H](C)CO)C[C@@H](C)[C@H](CN(C)S(=O)(=O)c2ccc(F)cc2)OCCCC[C@@H](C)O3)cc1` the cytotoxicity call was “inactive”. In the case of `C[C@H]1CN([C@@H](C)CO)C(=O)c2cc(NS(=O)(=O)c3cn(C)cn3)ccc2O[C@@H]1CN(C)S(=O)(=O)c1ccccc1`, the cytotoxicity call was “inactive”. For `COc1ccc(S(=O)(=O)Nc2cccc3c2O[C@H](CN(C)Cc2ccc(-c4ccccc4)cc2)[C@@H](C)CN([C@H](C)CO)C3=O)cc1`, the cytotoxicity call was “active”. `COCC#Cc1ccc2c(c1)O[C@H](CN(C)C(=O)Nc1ccccc1F)[C@H](C)CN([C@@H](C)CO)S2(=O)=O` was tested, and the cytotoxicity call was “inactive”. With `CCC(=O)Nc1ccc2c(c1)OC[C@@H](C)N(C(=O)CN1CCOCC1)C[C@@H](C)[C@H](OC)CN(C)C2=O` the cytotoxicity call was “inactive”. With `C[C@@H]1CN([C@@H](C)CO)C(=O)c2cc(NC(=O)NC3CCCCC3)ccc2O[C@H]1CN(C)C(=O)Nc1cccc2ccccc12` the cytotoxicity call was “inactive”. With `C[C@H]1CCCCO[C@H](CN(C)C(=O)Nc2ccc(F)cc2)[C@@H](C)CN([C@@H](C)CO)C(=O)c2cc(NC(=O)Nc3ccc4c(c3)OCO4)ccc2O1` the cytotoxicity call was “inactive”. `COc1ccc(NC(=O)N(C)C[C@@H]2Oc3ccc(NC(=O)CCCN(C)C)cc3C(=O)N([C@H](C)CO)C[C@@H]2C)cc1` was tested, and the cytotoxicity call was “inactive”. In the case of `CC1(C)SC2C(NC(=O)C(N)c3ccc(O)cc3)C(=O)N2C1C(=O)O` (stereo unspecified), the cytotoxicity call was “inactive”. In the case of `C[C@@H]1CCCCO[C@H](CN(C)C(=O)Nc2ccc(F)cc2)[C@H](C)CN([C@H](C)CO)C(=O)c2cc(NC(=O)Nc3ccc(F)cc3)ccc2O1`, the cytotoxicity call was “inactive”. For `NC1=NCCN1CC(=O)O`, the cytotoxicity call was “active”. `CCS(=O)(=O)Nc1ccc2c(c1)C(=O)N(C)[C@@H]1CC[C@H](CC(=O)NCc3ccccc3F)O[C@@H]1CO2` was tested, and the cytotoxicity call was “inactive”. For `C[C@@H]1CCCCO[C@@H](CN(C)C(=O)C2CCCCC2)[C@@H](C)CN([C@@H](C)CO)C(=O)c2cc(NC(=O)Nc3ccc(F)cc3)ccc2O1`, the cytotoxicity call was “inactive”. For `c1ccc(Nc2nc(-c3ccccc3)nc3ccccc23)cc1`, the cytotoxicity call was “inactive”. In the case of `CC(C)NC(=O)Nc1cccc2c1O[C@@H](CN(C)C(=O)Nc1ccc3c(c1)OCO3)[C@@H](C)CN([C@@H](C)CO)C2=O`, the cytotoxicity call was “inactive”. `C[C@H](CO)N1C[C@H](C)[C@H](CN(C)S(=O)(=O)c2ccccc2)Oc2ccc(NC(=O)c3ccncc3)cc2CC1=O` was tested, and the cytotoxicity call was “inactive”. For `COc1ccc(S(=O)(=O)Nc2ccc3c(c2)C(=O)N([C@H](C)CO)C[C@H](C)[C@@H](CN(C)Cc2ccc(Cl)c(Cl)c2)OCCCC[C@@H](C)O3)cc1`, the cytotoxicity call was “active”. In the case of `Cc1ccc(S(=O)(=O)Nc2ccc3c(c2)C(=O)N([C@H](C)CO)C[C@H](C)[C@H](CN(C)CC2CC2)O3)cc1`, the cytotoxicity call was “inactive”. In the case of `COc1ccc(NC(=O)Nc2ccc3c(c2)C(=O)N([C@@H](C)CO)C[C@@H](C)[C@@H](CN(C)C(=O)Nc2ccc(OC)cc2)OCCCC[C@H](C)O3)cc1`, the cytotoxicity call was “inactive”. With `C[N+]1(C)C[C@H](O)[C@H](C(=O)O)C1` the cytotoxicity call was “active”. For `CCCC(=O)Nc1ccc2c(c1)OC[C@H](C)N(Cc1ccc(-c3ccccn3)cc1)C[C@@H](C)[C@H](OC)CN(C)C2=O`, the cytotoxicity call was “inactive”. For `C[C@@H]1CN([C@@H](C)CO)C(=O)c2cc(NC(=O)Nc3ccc4c(c3)OCO4)ccc2O[C@H]1CN(C)Cc1ccc(C(F)(F)F)cc1`, the cytotoxicity call was “inactive”. In the case of `C[C@@H]1CN([C@@H](C)CO)C(=O)c2cc(NC(=O)c3ccncc3)ccc2O[C@@H](C)CCCCO[C@H]1CN(C)Cc1ccc(C(F)(F)F)cc1`, the cytotoxicity call was “inactive”. For `COc1ccc(NC(=O)N(C)C[C@H]2Oc3c(NC(=O)c4ccc(-c5nccs5)cc4)cccc3C(=O)N([C@@H](C)CO)C[C@@H]2C)cc1`, the cytotoxicity call was “inactive”. With `COc1ccc(NC(=O)N(C)C[C@H]2Oc3ncc(C#CC(C)C)cc3C(=O)N([C@H](C)CO)C[C@H]2C)cc1` the cytotoxicity call was “inactive”. `CC(C)NC(=O)Nc1ccc2c(c1)CC(=O)N([C@@H](C)CO)C[C@H](C)[C@H](CN(C)S(=O)(=O)c1cccs1)O2` was tested, and the cytotoxicity call was “inactive”. `Cc1noc(C)c1S(=O)(=O)N(C)C[C@H]1Oc2ccc(NS(=O)(=O)c3ccc(Cl)cc3)cc2CC(=O)N([C@H](C)CO)C[C@H]1C` was tested, and the cytotoxicity call was “inactive”. For `COc1ccc(NC(=O)N(C)C[C@@H]2OCCCC[C@@H](C)Oc3ccc(NS(=O)(=O)c4ccccc4)cc3C(=O)N([C@H](C)CO)C[C@H]2C)cc1`, the cytotoxicity call was “inactive”. `Cc1noc(C)c1NC(=O)Nc1cccc2c1O[C@H](CN(C)C(=O)Nc1ccc(C(F)(F)F)cc1)[C@@H](C)CN([C@@H](C)CO)C2=O` was tested, and the cytotoxicity call was “inactive”. `C[C@@H]1CCCCO[C@H](CN(C)C(=O)Nc2cccc3ccccc23)[C@@H](C)CN([C@H](C)CO)C(=O)c2cc(NC(=O)Nc3cccc4ccccc34)ccc2O1` was tested, and the cytotoxicity call was “inactive”. With `COc1ccc2c3c([nH]c2c1)[C@@H](CO)N(C[C@]13CCN(CC1)Cc1ccccc1OC)C(=O)Nc1ccc(cc1)F` the cytotoxicity call was “active”. For `Cc1noc(C)c1NC(=O)Nc1ccc2c(c1)C(=O)N([C@H](C)CO)C[C@H](C)[C@H](CN(C)C(=O)C1CCCCC1)OCCCC[C@H](C)O2`, the cytotoxicity call was “inactive”. `C[C@@H]1CCCCO[C@H](CN(C)C(=O)Nc2cccc3ccccc23)[C@@H](C)CN([C@H](C)CO)C(=O)c2cc(NC(=O)c3ccccc3)ccc2O1` was tested, and the cytotoxicity call was “inactive”. `C[C@H](CO)N1C[C@H](C)[C@H](CN(C)S(C)(=O)=O)OCCCC[C@H](C)Oc2ccc(NS(=O)(=O)c3ccccc3)cc2C1=O` was tested, and the cytotoxicity call was “inactive”. In the case of `Cc1noc(C)c1NC(=O)N(C)C[C@@H]1Oc2ccc(NC(=O)CCN3CCOCC3)cc2C(=O)N([C@H](C)CO)C[C@H]1C`, the cytotoxicity call was “inactive”.
